Results filed as inconclusive are left out. Values without a mark were called inactive. Active and inactive are the calls of the source. The call rests on the fitted dose curve; in most records, active means well fitted activation curve with a large enough effect; inconclusive means small, poorly fitted or top-dose-only effect; inactive means no such curve, though single readings can be large or run the other way.
Assay: FLuc inhibitory activity for the follow-up compounds in a cell-based assay to assess the activity of miR-21
Settings: HeLa miR-21-FLuc reporter, luciferase luminescence, 48 h; series mostly up to 38.3 µM; activity change, positive = activation: at the top concentration
Excerpt: NCGC Assay Overview: Firefly (Photinus pyralis) luciferase is one of the most commonly used transcriptional reporters. It is considered one of the more dynamically responsive reporters - that is, responsive to changes in reporter transcription - as it requires no post-translational modifications and is enzymatically active directly after protein synthesis (Wood, 1998). With no endogenous expression in mammalian cells and without the requirement of external excitation, it offers very little background signal, thus generally providing excellent signal to background for most assays. Previous profiling work to determine the prevalence of compounds that affect FLuc enzymatic activity (PubChem AID 411) identified that ~3% of the MLSMR library (then at ~72K) inhibited FLuc (Auld et al., 2008). […] Of the compounds identified in this profile that inhibited FLuc, 151 compounds were selected for further analysis, in an effort to better understand their mode of inhibiting FLuc. The assay described here was to determine the activity of the compounds in a cell-based firefly luciferase reporter gene assay originally designed to identify antagonists of miR-21. Compounds that inhibit miR-21 or compounds that stabilize FLuc intracellularly are identified as active compounds in the assay.
NCGC Assay Protocol Summary: Reagents: In-house detection reagent: 300mM Tris-HCl, 300mM Trizma base, 300mM MgCl, 1% Triton-X100, 5mM DTT, 500uM Coenzyme A trilithium salt (Sigma #C3019),450uM ATP (Sigma #A7699), 1mM D-luciferin sodium salt monohydrate (Biosynth #L8240) HeLa cells stably expressing firefly luciferase (FLuc) under the control of a CMV promoter (upstream) and a miR-21 binding sequence directly downstream of the gene. These cells endogenously express miR-21. Control compounds used were two known firefly luciferase inhibitors (3-(5-(3-chlorophenyl)-1,2,4-oxadiazol-3-yl)benzoic acid and 5-(2-fluorophenyl)-3-phenyl-1,2,4-oxadiazole), and DMSO. Assay Summary: 6uL of HeLa miR-21-FLuc cells in assay buffer (DMEM, Invitrogen #21063-029; 10% FBS, HyClone #SH30071.03) were dispensed at 2000cells/well (3.3 x 10^5 cells/mL) into Greiner solid-white TC-treated 1536-well plates using a Multidrop Combi (Thermo Fisher Scientific). Plates were incubated for one hour at 37 degree Celsius, 95% humidity, 5% CO2. These assay plates were then treated with 23nL of compound or DMSO using a Kalypsys pin tool, which allows for delivery of a 12-point titration of each compound to the assay plate, with a final compound concentration ranging from approximately ~38uM to 0.2nM. Assay plates were then incubated for 48 hours. After incubation, plates were allowed to come to RT for one hour prior to delivery of 3uL of 3X luciferase detection reagent. After a 15 minute incubation to allow for cell lysis, luciferase activity was measured using a ViewLux CCD imager (PerkinElmer), with an average exposure time of 2-12 seconds.
For `O=C(Nc1c(Cl)cc(Cl)cc1-c1nc2ccccc2s1)c1ccc(Br)o1`, the Potency was 12.6 µM (active). For `O=C(Nc1ccc(Cl)cc1-c1nc2ccccc2s1)c1ccco1`, the Potency was 20 µM (active). In the case of `O=C(O)c1cccc(NC(=O)c2ccc(S(=O)(=O)c3ccccc3)cc2)c1`, the “activity change, positive = activation” value is reported as 15.2%. In the case of `Nc1ccc2nc(-c3ccc(O)cc3)sc2c1`, the Potency is reported as 0.4 µM (active). With `COc1ccc2nc(NC(=O)c3ccc(NS(=O)(=O)c4cccs4)cc3)sc2c1` the Potency was 8.95 µM (active). For `CC(C)c1ccc(-c2nc3ccccc3s2)cc1`, the Potency was 0.0252 µM (active). In the case of `O=C(Nc1ccccc1C(=O)O)c1cc(S(=O)(=O)Nc2cccc(F)c2)ccc1Cl`, the “activity change, positive = activation” value is reported as 3.69%. With `Cc1ccc(S(=O)(=O)N2CCOCC2)cc1C(=O)Nc1ccccc1C(=O)O` the “activity change, positive = activation” value was -39.9%. With `Cc1ccc(C(=O)O/N=C(\N)c2ccccn2)cc1` the Potency was 0.2 µM (active). With `Cc1c(NC(=O)c2cc(-n3cnnc3)ccc2Cl)cccc1-c1nc2ccccc2s1` the Potency was 2.83 µM (active). In the case of `O=C(Nc1ccccc1C(=O)O)c1ccccc1`, the Potency is reported as 25.2 µM (active). For `O=C(Nc1ccccc1C(=O)O)c1ccc(NC(=O)C2CCCO2)cc1` (stereo not given), the “activity change, positive = activation” value was 13.9%. With `COc1cccc(-c2nc3ccccc3s2)c1` the Potency was 0.252 µM (active). In the case of `O=C(Nc1ccccc1C(=O)O)c1ccc(Cl)c(S(=O)(=O)N2CCOCC2)c1`, the Potency is reported as 12.6 µM (active). For `COc1cccc(OC)c1C(=O)Nc1cccc(C(=O)Nc2cccc(C(=O)O)c2)c1`, the “activity change, positive = activation” value was 12.7%. In the case of `COc1ccc2nc(NC(=O)c3ccco3)sc2c1`, the Potency is reported as 0.1 µM (active). In the case of `O=C(Nc1cccc(-c2nc3ccccc3s2)c1)c1cc(-n2cnnc2)ccc1Cl`, the Potency is reported as 4.49 µM (active). In the case of `Nc1ccc2nc(-c3ccccc3)sc2c1`, the Potency is reported as 0.0634 µM (active). With `O=C(O)c1cccc(NC(=O)c2cccc(S(=O)(=O)N3CCc4ccccc4C3)c2)c1` the “activity change, positive = activation” value was 20.6%. For `CC(C)Oc1ccc(C(=O)Nc2ccc(-c3nc4ccccc4s3)cc2)cc1`, the Potency was 1.13 µM (active). For `Cc1ccc(C(=O)O/N=C(\N)c2ccccn2)c(Cl)c1`, the Potency was 0.0318 µM (active). In the case of `Nc1ccccc1-c1nc2ccccc2s1`, the Potency is reported as 3.18 µM (active). In the case of `O=C(O)c1cccc(NC(=O)c2ccccc2NC(=O)c2ccccc2F)c1`, the “activity change, positive = activation” value is reported as 1.45%. With `Cc1c(NS(C)(=O)=O)cccc1-c1nc2ccccc2s1` the Potency was 4 µM (active). For `COc1ccc(-c2nc3ccccc3s2)cc1O`, the Potency was 1.79 µM (active). With `CCn1c(C)nc2cc(-c3nc4n(n3)Cc3ccccc3-4)ccc21` the Potency was 0.1 µM (active). For `Nc1ccccc1C(=O)Nc1cccc(C(=O)O)c1`, the Potency was 11.3 µM (active). With `O=C(COC(=O)c1ccccc1[N+](=O)[O-])c1ccc2c(c1)OCO2` the Potency was 5.04 µM (active). With `COc1ccc2nc(NC(=O)CCc3nc(-c4ccccc4F)no3)sc2c1` the Potency was 2.52 µM (active). For `COc1ccc2nc(NC(=O)c3cccs3)sc2c1`, the Potency was 10 µM (active). For `COc1c(C)cccc1C(=O)Nc1ccc(-c2nc3ccccc3s2)c(Cl)c1`, the Potency was 22.5 µM (active). For `O=C(Nc1ccccc1C(=O)O)c1cccc(NC(=O)c2ccc(Br)o2)c1`, the “activity change, positive = activation” value was 10.8%. With `COc1cc(OC)cc(-c2nc3ccccc3s2)c1` the Potency was 3.56 µM (active). For `COc1ccc2nc(NC(=O)c3ccc4ncsc4c3)sc2c1`, the Potency was 2.83 µM (active). With `CN(C)c1cccc(C(=O)Nc2ccc(-c3nc4ccccc4s3)cc2)c1` the Potency was 0.503 µM (active). In the case of `COc1ccc(C(=O)Nc2ccccc2C(=O)N/N=C/c2ccc(O)c(OC)c2)cc1`, the “activity change, positive = activation” value is reported as -59.6%. With `O=C(Nc1ccccc1C(=O)O)c1cccc(C(=O)Nc2ccccc2C(=O)O)c1` the “activity change, positive = activation” value was 17.2%. With `COc1ccc(CC(=O)Nc2cccc(C(=O)Nc3ccccc3C(=O)O)c2)cc1OC` the Potency was 5.04 µM (active). In the case of `Oc1ccc(-c2nc3ccccc3s2)c(O)c1`, the Potency is reported as 11.3 µM (active). With `CC(=O)Oc1ccc(C(=O)Nc2ccccc2C(=O)Nc2cccc(C(=O)O)c2)cc1` the “activity change, positive = activation” value was -13%.

— PubChem BioAssay AID602477 (National Center for Advancing Translational Sciences (NCATS), 2012)
